Results filed as inconclusive are left out. Calls of active or inactive are those of the source. How the source made its calls: active means hit-call score of the fitted dose curve at least 0.9, where 1 is the maximum; inconclusive means response in the unintended direction; inactive means score below 0.9.
Assay: ACEA_ER_80hr: ACEA Biosciences xCELLigence Real-Time Cell Analysis on Estrogen Receptor Agonism for Proliferation (AID 2282667)
Settings: T47D proliferation, impedance (xCELLigence), 80 h
In short: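 T47D human breast cells were seeded on electrode plates, monitored overnight, then exposed continuously to compounds in eight-point 1:4 dilutions from 100 uM (max 0.5% DMSO). Impedance-based growth was read at 80 h, fitted upward relative to DMSO.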

| SMILES | AC50 | outcome |
| --- | --- | --- |
| O=c1cc(-c2ccc(O)cc2)oc2cc(O)cc(O)c12 | 1330 nM (active) |  |
| CC(C)(O)CCc1ccccc1 |  | inactive |
| CN(C)C(=O)Nc1ccccc1 |  | inactive |
| CCO[Si](CC)(OCC)OCC |  | inactive |
| CCC(=O)OC(C)(C)C1CC=C(C)CC1 (configuration not stated) |  | inactive |
| CCCCCC1CCC(=O)O1 (configuration not stated) |  | inactive |
| CC(C)(C)c1cc(CCC(=O)OCCSCCOC(=O)CCc2cc(C(C)(C)C)c(O)c(C(C)(C)C)c2)cc(C(C)(C)C)c1O |  | inactive |
| CC(CO)(CO)[N+](=O)[O-] |  | inactive |
| CC(C)(O)C(=O)c1ccc(OCCO)cc1 |  | inactive |
| C=C(C)CCCC(C)CCO (configuration not stated) |  | inactive |
| CCCCCCOc1ccc(O)cc1 |  | inactive |
| c1ccc(Cc2ccccc2)cc1 |  | inactive |
| CCC(C)(C)C1CCC(=O)CC1 |  | inactive |
| COC(=O)C(C)Oc1ccc(Oc2ncc(C(F)(F)F)cc2Cl)cc1 (configuration not stated) |  | inactive |
| NNC(=O)OCc1ccccc1 |  | inactive |
| N[C@@H](CCC(=O)O)C(=O)O |  | inactive |
| CCC(C)(CCCC(C)C)OC(C)=O (configuration not stated) |  | inactive |
| CC1=CC(C)C(C=O)C(C)C1 (configuration not stated) (tested in a mixture with another compound) |  | inactive |
| CC(C)Cc1ccccc1 |  | inactive |
| CCOC(=O)CC1(C)OCC(C)O1 (configuration not stated) |  | inactive |
| CC1=CC[C@@H](C(C)(C)O)CC1 |  | inactive |
| CCCCOCCOCCOCCO |  | inactive |
| CCCCOCCOCCO |  | inactive |
| CCCCC/C=C\C=C\C(=O)OCC |  | inactive |
| CC(C)N(c1ccccc1)C(C)C |  | inactive |
| CC(C)=CC(=O)O | 3270 nM (active) |  |
| CCOC(=O)C=Cc1ccccc1 |  | inactive |

— PubChem BioAssay (EPA / NIEHS)
